One may read the AC50 as the midpoint of the concentration-response curve, whichever way the signal moves.

The source made the active and inactive calls. How the source made its calls: active means hit-call score of the fitted dose curve at least 0.9, where 1 is the maximum; inactive means score below 0.9.

39 compounds from PubChem BioAssay (EPA / NIEHS) can be followed below.

Chain of Hepatocyte nuclear factor 6 (Homo sapiens) (Q9UBC0 whole entry, looked up): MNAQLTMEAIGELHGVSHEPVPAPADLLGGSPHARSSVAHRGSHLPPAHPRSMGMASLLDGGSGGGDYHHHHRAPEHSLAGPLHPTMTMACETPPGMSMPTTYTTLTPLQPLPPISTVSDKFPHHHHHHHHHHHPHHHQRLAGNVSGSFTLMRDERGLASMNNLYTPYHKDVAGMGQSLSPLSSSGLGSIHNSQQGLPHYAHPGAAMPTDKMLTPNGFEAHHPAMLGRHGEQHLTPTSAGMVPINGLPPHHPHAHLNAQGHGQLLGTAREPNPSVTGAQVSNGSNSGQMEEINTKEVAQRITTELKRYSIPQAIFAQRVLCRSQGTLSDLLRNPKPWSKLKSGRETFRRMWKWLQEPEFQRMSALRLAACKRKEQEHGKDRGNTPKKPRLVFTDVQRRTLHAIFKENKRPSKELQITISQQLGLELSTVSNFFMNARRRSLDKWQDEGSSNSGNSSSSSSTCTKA

The target of one assay is Hepatocyte nuclear factor 6 (Homo sapiens) (UniProt Q9UBC0). The assay can be described thus: ATG_HNF6_CIS: Attagene CIS-FACTORIAL HepG2 Assay for human Hepatocyte Nuclear Factor 6 (HNF6) (AID 2282952). The following applies: HepG2 Attagene cis-factorial HNF6 reporter transcription; actives raise or lower the signal. In a few lines:
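Activity values derive from bidirectional fitting against DMSO of reporter mRNA levels, measured by capillary electrophoresis of labelled RT-PCR products from HepG2 cells exposed 24 h.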
Take `O=S1OC[C@@H]2[C@H](CO1)[C@]1(Cl)C(Cl)=C(Cl)[C@@]2(Cl)C1(Cl)Cl` (stereo partly drawn): the call was inactive.

For `CC1(C)[C@H](/C=C2\CCSC2=O)[C@@H]1C(=O)OCc1coc(Cc2ccccc2)c1`, the compound was called inactive.

With `CNC(=O)CSP(=O)(OC)OC`, the compound was called inactive.

With `c1csc(-c2ccc(-c3cccs3)s2)c1`, the outcome was inactive.

Regarding `C1CCC(C2CCCCC2)CC1`, the compound was classed as inactive.

Take `NC(=O)c1ccc(N)nc1`: the outcome was inactive.

In the case of `CC(F)(F)CC(F)(F)F`, the compound was called inactive.

`C=CC(=O)[O][Sn]([CH2]CCC)([CH2]CCC)[CH2]CCC`: the concentration at half-maximal activity (AC50) is 657 nM (active).

For `O=S(=O)(C(Cl)(Cl)Cl)C(Cl)(Cl)Cl`, the call was inactive.

As to `COC(=O)c1cc(Oc2ccc(Cl)cc2Cl)ccc1[N+](=O)[O-]`, the outcome was inactive.

`CC(C)(c1ccc(O)c(-c2ccccc2)c1)c1ccc(O)c(-c2ccccc2)c1`: the result was inactive.

Consider `Clc1cc(C(Cl)(Cl)Cl)cnc1Cl`, for which the outcome was inactive.

With `CCOC(=O)OC1=C(c2cc(C)ccc2C)C(=O)NC12CCC(OC)CC2` (stereo not drawn), the result was inactive.

In the case of `CCCSP(=S)(OCC)Oc1ccc(SC)cc1` (stereo not drawn), the compound was called inactive.

`CN(C1CCCCC1)C1CCCCC1`: the call was inactive.

`ClCCN1CCOCC1`: the outcome was inactive.

Consider `FC(F)OCC(F)(F)C(F)(F)F`, for which the result was inactive.

Turning to `N#Cc1ccccc1N`, the compound was called inactive.

In the case of `[F][Sn]([c]1ccccc1)([c]1ccccc1)[c]1ccccc1`, the compound was called inactive.

As for `C[As+](C)(C)CC(=O)[O-]`, the result was inactive.

With `O=C(Nc1ccc(Br)cc1)c1cc(Br)cc(Br)c1O`, the compound was classed as inactive.

`O=[N+]([O-])c1ccc(Cl)c([N+](=O)[O-])c1`: the compound was called inactive.

Regarding `CC(=Cc1ccccc1)[N+](=O)[O-]`, the compound was called inactive.

Take `CCOc1ccc(N)cc1`: the outcome was inactive.

The next assay deals with Heat shock factor protein 1 (Homo sapiens) (UniProt Q00613). The assay can be described thus: ATG_HSE_CIS: Attagene CIS-FACTORIAL HepG2 Assay for human Heat Shock Transcription Factor 1 (HSE) (AID 2282953). The following applies: HepG2 HSE cis-reporter, Attagene RNA transcription; actives raise or lower the signal. An outline of the steps: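 Read-out: fluorescence of reporter-specific RT-PCR fragments separated by capillary electrophoresis. HepG2 carrying transfected cis-element reporter units; 24 h dosing; activity fitted in both directions relative to DMSO baseline.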
Chain of Heat shock factor protein 1 (Homo sapiens) (Q00613 whole entry, looked up, the tested form may be a part): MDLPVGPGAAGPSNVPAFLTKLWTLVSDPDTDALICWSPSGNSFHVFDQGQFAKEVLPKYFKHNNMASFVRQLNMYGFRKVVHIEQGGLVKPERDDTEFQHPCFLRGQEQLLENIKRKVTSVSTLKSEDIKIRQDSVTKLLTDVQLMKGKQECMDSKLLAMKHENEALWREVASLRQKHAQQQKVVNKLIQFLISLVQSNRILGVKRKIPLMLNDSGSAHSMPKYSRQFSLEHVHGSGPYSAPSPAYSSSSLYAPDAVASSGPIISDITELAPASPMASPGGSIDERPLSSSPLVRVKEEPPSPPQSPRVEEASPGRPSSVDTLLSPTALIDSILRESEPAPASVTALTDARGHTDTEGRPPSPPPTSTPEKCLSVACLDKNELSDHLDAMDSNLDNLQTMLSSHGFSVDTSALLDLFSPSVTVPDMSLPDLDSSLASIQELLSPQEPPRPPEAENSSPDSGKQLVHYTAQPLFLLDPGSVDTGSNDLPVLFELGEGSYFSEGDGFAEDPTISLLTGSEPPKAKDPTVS
As for `CCCCCCCCCCBr`, the compound was called inactive.

Consider `N#CCCC(Br)(C#N)CBr` (stereo not drawn), for which the half-maximal activity concentration (AC50) was 62.9 µM (active).

Consider `C=C(C)[C@@H]1CC=C(C=O)CC1`, for which the call was inactive.

For the compound `Cc1cc(SCc2sc(-c3ccc(C(F)(F)F)c(F)c3)nc2C)ccc1OCC(=O)O`, the concentration at half-maximal activity (AC50) is 50.9 µM (active).

For `ClCc1ccccc1CCl`, the AC50 was 21.7 µM (active).

For `N#Cc1ccc(Cl)cc1`, the outcome was inactive.

Consider `O=C1C=CC(=O)c2ccccc21`, for which the call was inactive.

Regarding `CC(O)(CS(=O)(=O)c1ccc(F)cc1)C(=O)Nc1ccc(C#N)c(C(F)(F)F)c1` (stereo not drawn), the compound was called inactive.

Turning to `CCOC(=O)CC(=O)CCl`, the half-maximal activity concentration (AC50) was 146 µM (active).

Turning to `O=C(NC(=O)c1c(F)cccc1F)Nc1cc(Cl)c(OC(F)(F)C(F)C(F)(F)F)cc1Cl` (stereo not drawn), the call was inactive.

Take `C=CC(=O)NC(C)(C)CC(C)=O`: the compound was called inactive.

Regarding `CC(C)CP(=S)(S)CC(C)C`, the call was inactive.

Regarding `Cc1cc(C(F)(C(F)(F)F)C(F)(F)F)ccc1NC(=O)c1cccc(I)c1C(=O)NC(C)(C)CS(C)(=O)=O`, the call was inactive.

`O=S1OC[C@@H]2[C@H](CO1)[C@]1(Cl)C(Cl)=C(Cl)[C@@]2(Cl)C1(Cl)Cl` (stereo partly drawn): the result was inactive.

With `CC1(C)[C@H](/C=C2\CCSC2=O)[C@@H]1C(=O)OCc1coc(Cc2ccccc2)c1`, the call was inactive.

On to `CNC(=O)CSP(=O)(OC)OC`, for which the compound was classed as inactive.

As to `C1CCC(C2CCCCC2)CC1`, the call was inactive.

On to `CC(F)(F)CC(F)(F)F`, for which the result was inactive.

Take `C=CC(=O)[O][Sn]([CH2]CCC)([CH2]CCC)[CH2]CCC`: the AC50 is 0.645 µM (active).

For the compound `O=S(=O)(C(Cl)(Cl)Cl)C(Cl)(Cl)Cl`, the AC50 is 7.93 µM (active).

On to `COC(=O)c1cc(Oc2ccc(Cl)cc2Cl)ccc1[N+](=O)[O-]`, for which the outcome was inactive.

As for `Clc1cc(C(Cl)(Cl)Cl)cnc1Cl`, the result was inactive.

For the compound `CCOC(=O)OC1=C(c2cc(C)ccc2C)C(=O)NC12CCC(OC)CC2` (stereo not drawn), the compound was classed as inactive.

Regarding `CCCSP(=S)(OCC)Oc1ccc(SC)cc1` (stereo not drawn), the result was inactive.

`CN(C1CCCCC1)C1CCCCC1`: the compound was classed as inactive.

Turning to `ClCCN1CCOCC1`, the result was inactive.

Consider `FC(F)OCC(F)(F)C(F)(F)F`, for which the outcome was inactive.

With `[F][Sn]([c]1ccccc1)([c]1ccccc1)[c]1ccccc1`, the AC50 is 0.324 µM (active).

Take `C[As+](C)(C)CC(=O)[O-]`: the outcome was inactive.

In the case of `O=[N+]([O-])c1ccc(Cl)c([N+](=O)[O-])c1`, the concentration at half-maximal activity (AC50) was 6.97 µM (active).

Tested on in the next assay: not listed separately
The experiment in a line: ATG_MRE_CIS: Attagene CIS-FACTORIAL HepG2 Assay for human Metal Responsive Element (MRE) (AID 2282954). The following applies: HepG2 MRE cis-reporter transcription, Attagene multiplex; actives raise or lower the signal. An outline of the steps: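 Readout: capillary electrophoresis of 6-FAM-labelled, HpaI-digested RT-PCR reporter products. System: HepG2 cells carrying transient multiplexed cis reporters, dosed 24 h. Analysis: bidirectional fit, DMSO baseline.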
`CCCCCCCCCCBr`: the call was inactive.

For the compound `N#CCCC(Br)(C#N)CBr` (stereo not drawn), the AC50 is 49.5 µM (active).

Consider `O=C(NC(=O)c1c(F)cccc1F)Nc1cc(Cl)c(Oc2ncc(C(F)(F)F)cc2Cl)c(Cl)c1`, for which the call was inactive.

Take `C=C(C)[C@@H]1CC=C(C=O)CC1`: the AC50 is 85.2 µM (active).

For the compound `Cc1cc(SCc2sc(-c3ccc(C(F)(F)F)c(F)c3)nc2C)ccc1OCC(=O)O`, the AC50 was 24.5 µM (active).

`ClCc1ccccc1CCl`: the compound was classed as inactive.

For `N#Cc1ccc(Cl)cc1`, the compound was called inactive.

Take `C[N+](C)(C)Cc1ccccc1`: the outcome was inactive.

Consider `O=C1C=CC(=O)c2ccccc21`, for which the compound was called inactive.

Consider `CC(O)(CS(=O)(=O)c1ccc(F)cc1)C(=O)Nc1ccc(C#N)c(C(F)(F)F)c1` (stereo not drawn), for which the AC50 was 72.3 µM (active).

For the compound `CCOC(=O)CC(=O)CCl`, the AC50 is 26 µM (active).

For the compound `O=C(NC(=O)c1c(F)cccc1F)Nc1cc(Cl)c(OC(F)(F)C(F)C(F)(F)F)cc1Cl` (stereo not drawn), the compound was called inactive.

Take `C=CC(=O)NC(C)(C)CC(C)=O`: the call was inactive.

Turning to `CC(C)CP(=S)(S)CC(C)C`, the result was inactive.

As to `Cc1cc(C(F)(C(F)(F)F)C(F)(F)F)ccc1NC(=O)c1cccc(I)c1C(=O)NC(C)(C)CS(C)(=O)=O`, the call was inactive.

With `O=S1OC[C@@H]2[C@H](CO1)[C@]1(Cl)C(Cl)=C(Cl)[C@@]2(Cl)C1(Cl)Cl` (stereo partly drawn), the AC50 was 66.4 µM (active).

As for `CC1(C)[C@H](/C=C2\CCSC2=O)[C@@H]1C(=O)OCc1coc(Cc2ccccc2)c1`, the AC50 is 19.8 µM (active).

For the compound `CNC(=O)CSP(=O)(OC)OC`, the compound was called inactive.

Turning to `c1csc(-c2ccc(-c3cccs3)s2)c1`, the concentration at half-maximal activity (AC50) is 3.99 µM (active).

Regarding `C1CCC(C2CCCCC2)CC1`, the compound was called inactive.

As for `NC(=O)c1ccc(N)nc1`, the call was inactive.

Consider `CC(F)(F)CC(F)(F)F`, for which the compound was classed as inactive.

In the case of `C=CC(=O)[O][Sn]([CH2]CCC)([CH2]CCC)[CH2]CCC`, the AC50 is 0.412 µM (active).

Regarding `O=S(=O)(C(Cl)(Cl)Cl)C(Cl)(Cl)Cl`, the concentration at half-maximal activity (AC50) is 16.5 µM (active).

In the case of `COC(=O)c1cc(Oc2ccc(Cl)cc2Cl)ccc1[N+](=O)[O-]`, the AC50 was 17.9 µM (active).

Take `CC(C)(c1ccc(O)c(-c2ccccc2)c1)c1ccc(O)c(-c2ccccc2)c1`: the AC50 is 2.93 µM (active).

On to `Clc1cc(C(Cl)(Cl)Cl)cnc1Cl`, for which the concentration at half-maximal activity (AC50) is 9.1 µM (active).

As to `CCOC(=O)OC1=C(c2cc(C)ccc2C)C(=O)NC12CCC(OC)CC2` (stereo not drawn), the compound was called inactive.

On to `CCCSP(=S)(OCC)Oc1ccc(SC)cc1` (stereo not drawn), for which the compound was called inactive.

On to `CN(C1CCCCC1)C1CCCCC1`, for which the compound was classed as inactive.

As to `ClCCN1CCOCC1`, the outcome was inactive.

Regarding `FC(F)OCC(F)(F)C(F)(F)F`, the outcome was inactive.

For `N#Cc1ccccc1N`, the compound was called inactive.

Regarding `[F][Sn]([c]1ccccc1)([c]1ccccc1)[c]1ccccc1`, the AC50 was 0.339 µM (active).

As for `C[As+](C)(C)CC(=O)[O-]`, the result was inactive.

In the case of `O=C(Nc1ccc(Br)cc1)c1cc(Br)cc(Br)c1O`, the half-maximal activity concentration (AC50) is 13.3 µM (active).

`O=[N+]([O-])c1ccc(Cl)c([N+](=O)[O-])c1`: the compound was called inactive.

For the compound `CC(=Cc1ccccc1)[N+](=O)[O-]`, the compound was called inactive.

As for `CCOc1ccc(N)cc1`, the outcome was inactive.
